Measurements reported in PubChem BioAssay AID693 (University of Pittsburgh Molecular Library Screening Center, 2007).
Hit rate of the full screen: of about 97,000 compounds, about 130 (0.13%) were called active. Rule as the data show it: active = inhibition above about 34% (passing the limit was not always enough); inactive = the rest. What follows is part of a selection rich in actives, with near analogues and random picks from the rest.

These compounds were tested against Serine/threonine-protein kinase PLK1 (Homo sapiens) (UniProt P53350) (assay: Plk1 polo box domain binding inhibitors, primary screen, biochemical, fluorescence polarization (AID 693)). Settings: Plk1 PBD phosphopeptide binding, active compounds read high,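 tested at about 20 µM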.
Chain of Serine/threonine-protein kinase PLK1 (Homo sapiens) (P53350 whole entry, looked up, the tested form may be a part): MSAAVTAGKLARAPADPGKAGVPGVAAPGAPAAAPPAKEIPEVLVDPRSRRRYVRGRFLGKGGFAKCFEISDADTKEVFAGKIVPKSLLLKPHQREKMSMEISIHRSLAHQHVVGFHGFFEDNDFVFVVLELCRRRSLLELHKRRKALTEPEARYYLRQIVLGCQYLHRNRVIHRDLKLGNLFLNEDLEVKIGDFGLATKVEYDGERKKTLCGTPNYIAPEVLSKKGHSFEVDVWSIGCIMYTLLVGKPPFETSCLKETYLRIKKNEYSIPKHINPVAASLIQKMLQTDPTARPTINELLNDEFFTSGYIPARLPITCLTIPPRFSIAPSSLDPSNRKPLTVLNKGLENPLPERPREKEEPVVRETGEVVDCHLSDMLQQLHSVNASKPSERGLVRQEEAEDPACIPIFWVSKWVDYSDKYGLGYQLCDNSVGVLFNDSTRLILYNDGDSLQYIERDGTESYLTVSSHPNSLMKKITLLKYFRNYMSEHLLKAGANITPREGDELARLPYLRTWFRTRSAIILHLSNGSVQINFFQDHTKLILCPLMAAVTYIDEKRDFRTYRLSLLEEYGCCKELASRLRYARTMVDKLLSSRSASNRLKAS

inhibition, active:
COc1ccc(Nc2oc(-c3ccccc3Cl)nc2C#N)cc1 42.4%
Oc1ccc2ccc3cccc[n+]3c2c1 61.2%

inhibition, inactive:
Cc1cc(C)c(S(=O)(=O)c2ccccc2)c(OC(=O)c2c(F)cccc2Cl)n1 -3.99%
C/C(=N\NC(=O)Cc1ccc(Cl)cc1)c1ccccn1 4.4%
COc1ccc(C(C)=O)cc1CN1C(=O)NC2(CCCCC2C)C1=O (stereo not drawn) 3.66%
COc1ccc(CCN(C(=O)COc2ccccc2)c2nc(-c3ccccc3)cs2)cc1OC -9.73%
O=C(Nc1cc2c3c(c1)C1CCCC1CN3CC1CCCC21)c1ccc([N+](=O)[O-])cc1 (stereo not drawn) -24.1%
CCOc1cc2[nH]c(=S)n(CCN3CCCCC3C)c(=O)c2cc1OCC (stereo not drawn) -2%
Cc1ccc(-n2nc(N)c3c(=O)oc(N(C)C)nc32)cc1 13.8%
Cc1csc2ncc(C(=O)N(Cc3ccccc3)c3ccccn3)c(=O)n12 -14.3%
Cc1ccccc1NC(=O)c1ccccc1NS(=O)(=O)c1cccc2cccnc12 4.72%
COc1ccc(C)cc1NC(=O)CCC(=O)Nc1nnc(C(F)(F)F)s1 19%
C/C(=N\NC(=O)c1ccccc1C)c1ccc(N2CCOCC2)cc1 -3.42%
CC1(C)CC(=O)C=C(NCCN2CCNCC2)C1 -22%
COc1ccc(NS(=O)(=O)c2ccc(NC(=S)NC(=O)CC(C)C)cc2)cc1 3.41%
COC(=O)c1ccc(Cc2ccccc2)o1 -14.5%
CCCC(C)C(=O)Nc1ccc(NC(C)=O)cc1 (stereo not drawn) -14.8%
Cn1c(Cc2cccc3ccccc23)nnc1SCC(=O)N1CCN(c2cccc(Cl)c2)CC1 23.1%
O=C(NC1CCCCC1)c1cc([N+](=O)[O-])ccc1N1CCOCC1 22%
COc1cc(C(=O)OC(C)C(=O)NCC2CCCCC2)cc(NC(=O)c2ccco2)c1OC (stereo not drawn) 2.04%
N#C/C(=C(\O)CCl)c1nnc2n1CCCCC2 -0.62%
O=C(Cc1ccc(S(=O)(=O)N2CCCC2)s1)NC1CCCCCC1 -9.65%
O=C(NCCCN1CCOCC1)c1cnn2c(-c3ccccc3)cc(-c3ccccc3)nc12 -14.2%
Cc1ccc(S(=O)(=O)N(c2cccc(C)c2)C2CCS(=O)(=O)C2)cc1 (stereo not drawn) -7%
CCOC(=O)c1c(-c2ccccc2)csc1NC(=S)NC(=O)c1ccccc1 12%
Cc1nnc(SCC(=O)N/N=C/c2cn(-c3ccccc3)nc2-c2ccc(F)cc2)n1-c1ccccc1 -7.66%
Cc1cc(NC(=O)/C=C/C(=O)N(c2ccccc2C)C(C(=O)NC2CCCC2)c2ccc(F)cc2)no1 (stereo not drawn) -15.6%
O=[N+]([O-])c1cccc(-c2nnc3c4ccccc4c4ccccc4n23)c1 -7.67%
COc1ccc(-c2oc(/N=C/N3CCCC3)c(C#N)c2-c2ccc(OC)cc2)cc1 -15.2%
CCC(=O)c1c[nH]c(C(=O)NCC2CCCO2)c1 (stereo not drawn) 8.77%
O=C(O)C1CC=CCC1C(=O)Nc1ccccc1C(=O)N1CCN(c2ccccc2)CC1 (stereo not drawn) 2.13%
COc1ccc(NC(=O)Cn2c(-c3ccc(OC)cc3)cn(-c3ccc(C)cc3)c2=O)cc1 4.16%
Cc1cccc(COc2ccccc2/C=N/Nc2ccc([N+](=O)[O-])cc2)c1 0.38%
O=C(NC1CCCC1)C(c1ccccn1)N(C(=O)c1csnn1)C1CCCC1 (stereo not drawn) -11.5%
CCOc1ccc(CN2CCCN(C)CC2)cc1 -6.01%
Cc1cnc(NC(=O)C2CCCC2)s1 -23.2%
CCOC(=O)c1sc2nc(SC)nc(-c3ccccc3)c2c1N -9.12%
C/C(=N\NS(=O)(=O)c1cccc([N+](=O)[O-])c1)c1cc2ccccc2o1 22%
COc1ccc2c(Cl)c(C(=O)NCc3ccco3)sc2c1 -10.8%
CC1(C)CC(=O)C=C(NCCCNC2CCCCC2)C1 -8.28%
Cc1ccc(OC(=O)c2ccccc2C(=O)OCC(F)(F)C(F)F)cc1 -16.7%
COc1ccc(CCNC(=S)NC(=O)/C=C/c2ccc(C)cc2)cc1OC -11.8%
Cc1ccc(Cl)cc1NC(=O)COC(=O)C1CCCCC1 -19.8%
CC(=NCc1ccco1)c1c(C(F)(F)F)[nH]n(-c2nc3ccccc3s2)c1=O 9.65%
CCC(=O)NC(Nc1nc2ccc(C)cc2s1)(C(=O)OC)C(F)(F)F (stereo not drawn) -11.3%
COC(=O)c1ccccc1NC(=O)Cc1ccccc1OC 12.5%
CCC1(C)Cc2c(sc3nnn(CC(=O)Nc4ccc(Cl)cc4)c(=O)c23)CO1 (stereo not drawn) -26.3%
Cn1cnc([N+](=O)[O-])c1Sc1ccccc1 -10.6%
